hgDAF12 agonist: agonists of H. glycines DAF-12 nuclear receptor | HEK293 GAL4-hgDAF12 UAS-luciferase reporter, agonist luminescence; normalized to butyrate control | activation, % at 6.8 µM | 370,000 tested, 1.8% active | AID 687014;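 active means activation above a cutoff set at the mean of all screened compounds plus 3 SD, cut at about 10% in these data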;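 further: 0% = DMSO wells and 100% = sodium butyrate wells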
ssDAF12 agonist: activates DAF-12 receptor from parasite S. stercoralis; 370,000 tested, 1% active; HEK293 ssDAF-12/GRIP1 lit1-tk-luc reporter, luminescence; % of 3 µM dafachronic acid response; AID 652126; activation, % at 6.8 µM;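 active means activation above the mean over all tested compounds plus 3 SD, cut at about 0.9% in these data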;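 further: 0% = DMSO-only wells and 100% = 3 µM delta7-dafachronic acid wells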
DAX1 inh-1: inhibitors of human orphan nuclear receptor DAX1 (NR0B1); P51843; HEK293 Gal4-DAX1 luciferase reporter, luminescence; inhibition, % at 6.75 µM; 340,000 tested, 0.99% active; AID 504766;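 active means inhibition above the mean over all tested compounds plus 3 SD, cut at about 4.2% in these data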;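 further: 0% = DAX1-transfected cells with DMSO and 100% = empty-vector control cells with DMSO; inhibition shows as a rise in luminescence from relieved DAX1 repression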
Target sequence (P51843 207-470 limits assumed): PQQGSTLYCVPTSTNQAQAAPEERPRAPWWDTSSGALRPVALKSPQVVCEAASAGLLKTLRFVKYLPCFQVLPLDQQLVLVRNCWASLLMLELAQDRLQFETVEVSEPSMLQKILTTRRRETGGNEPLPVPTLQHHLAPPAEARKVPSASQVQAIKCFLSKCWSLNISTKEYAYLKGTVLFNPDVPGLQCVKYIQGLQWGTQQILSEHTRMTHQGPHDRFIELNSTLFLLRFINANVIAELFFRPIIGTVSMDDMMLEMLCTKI
DAX1 inh-2: DAX1 (NR0B1) inhibition, primary screen; HEK293T StAR-luciferase reporter, SF-1/DAX-1 repression relief; inhibition, % at 6.8 µM; 370,000 tested, 1.1% active; AID 652010;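 active means inhibition above the mean over all tested compounds plus 3 SD, cut at about 3.6% in these data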;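 further: 0% = DAX-1 cells with DMSO and 100% = cells lacking DAX-1 with DMSO; higher inhibition means more luminescence from relief of DAX-1 repression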
hcDAF-12 act: activates DAF-12 receptor from parasite H. contortus; HEK293 hcDAF-12 lit1-tk-luc reporter, luminescence; 0% DMSO, 100% Δ7-dafachronic acid; activation, % at 6.8 µM; 370,000 tested, 1.4% active;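 active means activation above the mean of all tested compounds plus 3 SD, cut at about 5.5% in these data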;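 further: 100% = response to 3 µM Δ7-dafachronic acid high control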
An asterisk follows results filed as active; · = not tested or not shown. Sampled rows, rich in hits. Any-hit rate of the full collection: about 4.1%.

SMILES | hgDAF12 agonist | ssDAF12 agonist | DAX1 inh-1 | DAX1 inh-2 | hcDAF-12 act
COc1ccc(-c2cc(=Nc3ccc(C(=O)O)cc3)c3cc(C)ccc3o2)cc1 | 13* | 1 | 1 | 4.1* | 5.7*
COc1ccc(/C=C/C(Cc2cccc(C(C)=O)c2)c2ccc(C)cc2)cc1 (stereo unspecified) | -1 | -1 | · | -3 | -3
Cc1ccc(CNC(=O)CSc2ncc(C(=O)Nc3ccccc3)c(=O)n2C)cc1 | 0 | 1.6* | 2 | 1 | 2
c1ccc(CCc2nc3ccccc3[nH]2)cc1 | 13* | 0 | 0 | 1 | 2
O=C(NC(=S)Nc1ccccc1Cl)c1cncc(C#Cc2ccccc2)c1 | -1 | -1 | 4.4* | 0 | -1
COc1ccc(/C=C/C(=O)Nc2ccccc2C(=O)N2CCCC2)cc1 | 0 | -2 | 0 | 1 | 0
CC1(C)CC(=O)N(CC(=O)N2CCN(Cc3ccccc3)CC2)c2ccccc2S1(=O)=O | 4 | -2 | · | 0 | 1
O=C(O)c1ccc(-c2nnc(-c3ccc([N+](=O)[O-])cc3)o2)cc1 | 1 | -1 | 0 | 0 | 0
CC(/C=C/C=C/c1ccccc1)=N/NC(=O)C(O)c1ccccc1 (stereo unspecified) | 1 | -1 | 2 | 0 | -2
Cc1ccc(-c2cc(C(=O)N3CCOCC3)no2)cc1 | 7 | 0 | -2 | 1 | 2
O=C(CN1CCC(NC(=O)C2CC2)CC1)Nc1cccc(F)c1 | 1 | 0.9* | 0 | 0 | 5
O=C(O)c1ccc2c(c1)S(=O)(=O)c1cc(N3CCN(c4cnccn4)CC3)ccc1C2=O | 2 | 0 | 0 | 0 | 1
Cc1cccc(/C=N\NC(=O)c2csnn2)c1 | 9 | 0 | 1 | 2 | 5
Cc1ccc(-n2nnc(-c3cc4ccccc4nc3Cl)n2)cc1 | 2 | 1.4* | 3 | 0 | 5
COc1ccc2nc(SCC(=O)NC(C)(C)C)[nH]c2c1 | 5 | -1 | -1 | 1 | 0
Cc1cc(C)cc(NC(=O)N2CCc3ccccc3C2)c1 | 5 | 0 | 1 | 2 | 1
c1nc(NCC2CCCC2)c2cc(-c3ccc4c(c3)OCO4)ccc2n1 | 2 | -1 | · | · | 3
CC(C)(C)c1csc(NC(=O)c2ccccc2O)n1 | 5 | -1 | -2 | 1 | 1
N#CCSc1ccc(-c2nc3ccccc3[nH]2)cn1 | 11* | 0 | 0 | 3 | 2
CC1=C(C(=O)N2CCOCC2)CC(CC(=O)NCCc2ccccn2)C(=O)N1CCC1=CCCCC1 (stereo unspecified) | -2 | -1 | · | 2 | -1
CN(C)CCCN(C(=O)COc1ccc(Cl)cc1)c1nc2c(F)cccc2s1 | 1 | -1 | 1 | 0 | -1
Cn1cncc1C(=O)c1ccccc1 | 0 | 1.1* | 2 | -1 | 2
CC1(C)Cc2c(sc3nc(C4CC4)n(N)c(=O)c23)CO1 | -1 | -2 | 7.6* | 0 | -2
CSCCCNC(=O)CN1C(=O)C2CCCCN2C(=O)c2ccccc21 (stereo unspecified) | -2 | -1 | · | 1 | 0
C(=N\Nc1nc(N2CCCCC2)nc(N2CCCCC2)n1)/c1c[nH]c2ccccc12 | 2 | 1.1* | -1 | -1 | 4
SMILES | hgDAF12 agonist | ssDAF12 agonist | DAX1 inh-1 | DAX1 inh-2 | hcDAF-12 act
O=C(Cn1nnc2ccccc2c1=O)N[C@@H](Cc1c[nH]c2ccccc12)C(=O)O | -1 | 1.0* | 2 | 1 | 3
COc1cccc(NC(=O)NC2CCCCN(Cc3ccc(C)cc3)C2=O)c1 (stereo unspecified) | 1 | -1 | · | -1 | -2
c1ccc(-c2nc(-c3cccnc3)cs2)cc1 | 5 | 0 | 1 | 1 | 3
O=C(/C=C/c1ccccc1)Nc1cccc(C(=O)NC2CC2)c1 | 9 | 0 | 1 | 3.8* | 1
O=C(COc1ccc(Cl)cc1)Nc1cccc(-c2ccc(N3CCOCC3)nn2)c1 | 12* | 0 | -1 | 3 | 5
Cc1ccc(CCNC(=O)CC2Oc3ccc(C)cc3NC2=O)cc1 (stereo unspecified) | 3 | -1 | 11* | 1 | -1
COc1ccc(NC(=O)c2cccc(OC(F)F)c2)cc1Cl | 11* | -2 | -1 | 2 | 1
C[C@H]1COC[C@@H](C/C=C/c2ccccc2)N1c1ccccc1 | 3 | -1 | 0 | 1 | 0
C=C(C)CSc1nc2nc(C)c(Br)cc2[nH]1 | 5 | -2 | 6.0* | 2 | 0
CC(C)Cc1cc(C(=O)Nc2cccnc2)no1 | 10 | 1 | 1 | 4.4* | 3
Cc1cc2c(c(=O)o1)[C@@]1(C(=O)N(C)c3ccccc31)C1=C(CCCC1=O)O2 | -1 | -1 | · | 0 | 0
Cc1ccc(Cc2cnc(NC(=O)C3CCCO3)s2)cc1 (stereo unspecified) | 13* | 1.0* | 1 | 4 | 4
Cc1ccc(O)c(-c2cc(-c3cccc(Br)c3)n[nH]2)c1 | 2 | 0 | 2 | 0 | 1
Cc1cc(C(=O)O/N=C(\N)c2ccncc2)ccc1[N+](=O)[O-] | 5 | -1 | 4.4* | 1 | -1
O=C(Nc1ccc(Br)cn1)c1cccc(C(=O)Nc2ccc(Br)cn2)c1 | 6 | 0 | -1 | 1 | 0
Brc1ccc(C2Nc3cccc4cccc(c34)N2)cc1 | -2 | 0 | 1 | -1 | 1
Cc1cc2nc(-c3cccnc3SCC(=O)NC(C)C)[nH]c2cc1C | 10 | 0 | 1 | 4.1* | 4
CC(NC1CCN(Cc2ccccc2)CC1)c1ccc(F)cc1 (stereo unspecified) | -2 | 1.1* | 0 | -1 | -2
O=C(NCC1CCCCC1)c1ccc([N+](=O)[O-])cc1 | 3 | -1 | 10* | 0 | 0
Oc1csc(Cc2nc(-c3ccc4ccccc4c3)cs2)n1 | 6 | 1.1* | 3 | 3 | 6.3*
CCCCNC(=O)O[C@H]1CC[C@@]23CCCN2C(=O)CCC[C@H]3[C@H]1C | -3 | -1 | · | · | -1
Cc1cnc(NC(=O)COc2ccccc2)s1 | 12* | 0 | 3 | 2 | 1
COc1ccc(Cc2c(-c3cccc(Cl)c3)nc3ccc(C)cn23)c(C)c1 | 10 | 0 | · | 4.0* | 1
COc1ccc(Cl)cc1NC(=S)N1CC(C)OC(C)C1 (stereo unspecified) | 0 | 0 | 1 | -1 | 1
NC(=O)C(CCCCN1CCCCC1)(c1ccccc1)c1ccccc1 | 0 | -1 | 2 | 4.1* | -2
Cc1ccc(C2CC(c3ccccc3OC(F)F)Nc3ncnn32)cc1 (stereo unspecified) | 1 | -1 | 5.3* | 0 | -1
COc1ccc(-c2nc(SC)n(C(=O)c3ccco3)n2)cc1 | 6 | -1 | 4.2* | 1 | 3
O=C(Nc1ccccc1C(F)(F)F)OCCN1C(=O)CCC12CCC(c1ccccc1)CC2 (stereo unspecified) | -2 | -2 | · | -1 | -3
COc1ccc(OC)c(NC(=O)c2ccc(NC(C)=O)cc2)c1 | -2 | -1 | -1 | 0 | -1

Source: PubChem
